{"source": "PubChem BioAssay (Tox21)", "note": "Records with an inconclusive call do not appear. Entries that show only a call come without a potency. Activity calls are given as the source filed them. Calls follow the shape of the dose curve; as a rule, active = well fitted cell-killing curve with a large enough effect in the repeat runs; inconclusive = weak or mixed curves, or effect the other way; inactive = flat fitted curve, though single readings scatter. Potency is read from the fitted curve at half-maximal effect.", "data": [{"experiment": "qHTS RealTime-Glo MT Cell Viability Assay in HEK293 cells - 32 hour (AID 1224868); also: nearly all actives have a fitted effect of over 50% in size", "conditions": "RealTime-Glo luminescence; series mostly up to 76.8 µM", "from_the_text": "National Center for Advancing Translational Sciences [NCATS]\nNIH Chemical Genomics Center [NCGC]\nU.S. Environmental Protection Agency [EPA]\nNational Institutes of Environmental Health Sciences [NIEHS]\nNational Toxicology Program [NTP]\nU.S. Food and Drug Administration [FDA]\nMeasure of cell viability is critical in the cell-base assay. Analysis of cell viability is necessary for the characterization of cell responses to cytotoxic drugs and environmental stress. A RealTime-Glo MT Cell Viability Assay to monitor cell viability in real time of continues cell culture during 40 hours of compound treatment was used to screen Tox21 10K library compounds in Hek293 cells. The RealTime-Glo MT Cell Viability Assay is a nonlytic, homogeneous, bioluminescent method to measure cell viability in real time using a simple, plate-based method. The assay involves adding NanoLuc luciferase and a cell-permeant prosubstrate to cells in culture. Viable cells reduce the proprietary prosubstrate to generate a substrate for NanoLuc luciferase. This substrate diffuses from cells into the surrounding culture medium, where it is rapidly used by the NanoLuc Enzyme to produce a luminescent signal. The signal correlates with the number of viable cells, making the assay well suited for cytotoxicity studies.\nTox21 Assay Protocol Summary:\nThe mixture of Hek293 cell suspension and reagents were dispensed at 600cells/6 ul/well in 1536-well tissue culture treated black solid bottom plates using a Multidrop dispenser. After the assay plates were incubated at a 37 C/5% CO2 incubator for 5 hours, 23 nL of compounds dissolved in DMSO, positive and negative controls was transferred to the assay plate by a pintool work station. The plates were incubated at 37 C for 40 hours. The luminescence intensity were measured at 0h, 8h, 16h, 24h, 32h and 40h time points using ViewLux plate reader during compound treatment.", "values": [{"smiles": "CC=C(Cl)Cl", "Potency": "inactive"}, {"smiles": "c1ccc(C[n+]2cccc3ccccc32)cc1", "Potency": "inactive"}, {"smiles": "CCOC(=O)OC(C)OC(=O)[C@@H]1N2C(=O)[C@@H](NC(=O)[C@H](N)c3ccccc3)[C@H]2SC1(C)C", "note": "(stereo not given in full)", "Potency": "inactive"}, {"smiles": "O=C(O)C[C@H](NC(=O)OCc1ccccc1)C(=O)O", "Potency": "inactive"}, {"smiles": "CCOC(=O)c1ccc(OCCN2C[C@H](O)[C@@H](O)[C@H](O)[C@H]2CO)cc1", "Potency": "inactive"}, {"smiles": "CCC=CC#N", "Potency": "inactive"}, {"smiles": "C[C@]1(Cn2ccnn2)[C@H](C(=O)O)N2C(=O)C[C@H]2S1(=O)=O", "Potency": "inactive"}, {"smiles": "COc1cc(C(=O)NCCCCCC(=O)O)cc(OC)c1OC", "Potency": "inactive"}, {"smiles": "CC(C)(C)C(=O)C(=O)O", "Potency": "inactive"}, {"smiles": "CC1=C(Br)C(=O)C(Br)=C/C1=C(/c1ccccc1S(=O)(=O)O)c1cc(Br)c(O)c(Br)c1C", "Potency": "inactive"}, {"smiles": "CC(CCC(=O)O)C(=O)O", "note": "(stereo not given)", "Potency": "inactive"}, {"smiles": "O=C(O)CCC(=O)C(=O)O", "Potency": "inactive"}, {"smiles": "CC(C)=CCC/C(C)=C/CC/C(C)=C/CCC(=O)OC/C=C(\\C)CCC=C(C)C", "Potency": "inactive"}, {"smiles": "Cc1cc(C)cc(N)c1", "Potency": "inactive"}, {"smiles": "Cc1cc(C)c(N)cc1C", "Potency": "inactive"}, {"smiles": "C=C/C(C)=C/C/C=C(\\C)CCC=C(C)C", "Potency": "inactive"}, {"smiles": "CC(=O)c1ccc([N+](=O)[O-])cc1", "Potency": "inactive"}, {"smiles": "C1C[C@@H]2[C@H]3CC[C@H](C3)[C@@H]2C1", "Potency": "inactive"}, {"smiles": "O=C(Cn1ccnc1[N+](=O)[O-])NCCO", "Potency": "inactive"}, {"smiles": "CCN(CC)CCNC(=O)COc1ccc(OC)cc1", "Potency": "inactive"}, {"smiles": "O=C(Nc1cccc2c(=O)cc(-c3nn[nH]n3)oc12)c1ccc(OCCCCc2ccccc2)cc1", "Potency": "inactive"}, {"smiles": "CC(=O)Oc1ccc([N+](=O)[O-])cc1CCl", "Potency": "3.89 µM (active)"}, {"smiles": "c1ccc2sc(SN(C3CCCCC3)C3CCCCC3)nc2c1", "Potency": "inactive"}, {"smiles": "CN1CCCN=C1COC(=O)C(O)(c1ccccc1)C1CCCCC1", "note": "(stereo not given)", "Potency": "inactive"}, {"smiles": "C[C@@H](O[C@H]1OCCN(Cc2n[nH]c(=O)[nH]2)[C@H]1c1ccc(F)cc1)c1cc(C(F)(F)F)cc(C(F)(F)F)c1", "Potency": "16.9 µM (active)"}, {"smiles": "CNC(=O)c1cnn(-c2nc(N)c3ncn([C@@H]4O[C@H](CO)[C@@H](O)[C@H]4O)c3n2)c1", "Potency": "inactive"}, {"smiles": "O=[N+]([O-])c1ccc(O/N=C/c2cc(Br)c(O)c(Br)c2)c([N+](=O)[O-])c1", "Potency": "43.4 µM (active)"}, {"smiles": "C=C(C)C(=O)OCCOCCOC(=O)C(=C)C", "Potency": "inactive"}, {"smiles": "Cc1cscn1", "Potency": "inactive"}, {"smiles": "COC(=O)c1nc(Cl)c(Cl)nc1N", "Potency": "5.35 µM (active)"}, {"smiles": "Oc1cc2c(cc1O)[C@H]1c3ccc(O)c(O)c3OC[C@@]1(O)C2", "Potency": "inactive"}, {"smiles": "Cc1ccc(OC(=O)c2ccccc2O)cc1", "Potency": "inactive"}, {"smiles": "NC(=O)c1ccncc1", "Potency": "inactive"}, {"smiles": "CCOC(=O)c1ccc(O)c(O)c1", "Potency": "inactive"}, {"smiles": "CCC(=O)C1CC(C(C)C)CC=C1C", "note": "(stereo not given)", "Potency": "inactive"}, {"smiles": "Nc1ccc(N=Nc2ccccc2)c(N)c1", "Potency": "42.7 µM (active)"}, {"smiles": "C1COC1", "Potency": "inactive"}, {"smiles": "C=C1c2cccc(O)c2C(O)=C2C(=O)[C@]3(O)C(O)=C(C(N)=O)C(=O)[C@@H](N(C)C)[C@@H]3[C@@H](O)[C@H]12", "Potency": "inactive"}, {"smiles": "CCCC(=O)C(=O)O", "Potency": "inactive"}, {"smiles": "CCC(C)COC(=O)CC(C)C", "note": "(stereo not given)", "Potency": "inactive"}]}]}
